For 20 compounds, Potency results are on record in PubChem BioAssay (NCATS).

Common to all, as to test: qHTS profiling for inhibitors of Plasmodium falciparum proliferation (AID 504749); note: nearly all actives have a fitted effect of over 60% in size
Conditions in all cases: P. falciparum in erythrocytes, SYBR Green DNA, 72 h; series mostly up to 28.7 µM
Background: qHTS replaces the single test concentration by a dilution series.

One test concerns DFO2036. The essentials:
(§1)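 Each compound contacts P. falciparum-infected red blood cells for 72 h at 37 C; lysis buffer (Tris, EDTA, saponin, Triton X, SYBR Green I) is added and fluorescence measured next morning; values normalized to controls.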

The test system of the next test is DIV14. Summed up: as §1
A further test deals with DIV17. The essentials: as §1
The subject of a further test is DIV30. The essentials:
as §1

Another test concerns Dd2. The essentials:
as §1

The next test concerns ECU. Summed up:
as §1

The next test relates to FAB9. The essentials: as §1
Another test relates to GB4. Summed up: as §1
Another test deals with HB3. The essentials:
as §1

For the next test, the system named is ICS. The essentials: as §1

The structures appear in SMILES notation. Results filed as inconclusive are left out. Calls of active or inactive are those of the source. Calls come from the whole dose curve; as a rule, active = well fitted inhibition curve with a large enough effect; inconclusive = small, poorly fitted or top-dose-only effect; inactive = flat fitted curve, though single readings scatter.
Potency is the fitted concentration of half-maximal effect.

`CC(C)(C(=O)c1cccnc1)c1cccnc1`: the Potency entry in the test with DFO2036, in the test with DIV14, in the test with DIV17, in the test with DIV30, in the test on Dd2 and with ECU was “inactive” throughout. For the same compound, the Potency entry in the test with FAB9, in the test on GB4, with HB3 and in the test on ICS was “inactive” throughout.

As for `CCCCCCc1ccc(O)cc1O`, the Potency entry with DFO2036, in the test on DIV14, in the test on DIV17, in the test on DIV30, in the test on Dd2 and in the test on ECU was “inactive” throughout. Also, the Potency result with FAB9, in the test with GB4, in the test on HB3 and in the test with ICS was “inactive” throughout.

For `Cc1ccnc(NS(=O)(=O)c2ccc(N)cc2)n1`, the Potency result with DFO2036, with DIV14, in the test on DIV17, with DIV30, in the test on Dd2 and in the test on ECU was “inactive” in each case. In addition, the Potency result with FAB9, with GB4, with HB3 and with ICS was “inactive” each time.

As to `CC(O)C(=O)O` (stereo not given), the Potency entry in the test with DFO2036, in the test on DIV14, with DIV17, in the test on DIV30, in the test on Dd2 and with ECU was “inactive” throughout. Besides, the Potency result in the test on FAB9, with GB4, in the test on HB3 and in the test on ICS was “inactive” in each case.

For `CCCCOc1ccc(OCCCN2CCOCC2)cc1`, the Potency entry in the test on DFO2036, with DIV14, with DIV17, in the test with DIV30, in the test with Dd2 and in the test with ECU was “inactive” in each case. Further, the Potency result with FAB9, in the test on GB4, in the test with HB3 and with ICS was “inactive” in each case.

`N[C@@H](Cc1cnc[nH]1)C(=O)O`: the Potency entry in the test on DFO2036, in the test with DIV14, in the test with DIV17, in the test on DIV30, with Dd2 and in the test with ECU was “inactive” throughout. The Potency result with FAB9, with GB4, in the test with HB3 and in the test with ICS was “inactive” each time.

Regarding `O=C1CCC(c2ccc(-n3ccnc3)cc2)=NN1`, the Potency entry with DFO2036, in the test with DIV14, with DIV17, in the test on DIV30, in the test with Dd2 and with ECU was “inactive” throughout. Also, the Potency entry in the test with FAB9, in the test with GB4, in the test on HB3 and in the test with ICS was “inactive” throughout.

On to `COc1cc(OC)cc(OC)c1`, for which the Potency result with DFO2036, in the test with DIV14, in the test with DIV17, with DIV30, with Dd2 and with ECU was “inactive” throughout. Also, the Potency result in the test on FAB9, in the test on GB4, in the test on HB3 and with ICS was “inactive” in each case.

Regarding `NC(=NCCCCCCN=C(N)/N=C(\N)Nc1ccc(Cl)cc1)/N=C(\N)Nc1ccc(Cl)cc1`, the Potency with DFO2036 was 1.78 µM (active); in the test on DIV14, 1.07 µM (active); in the test with DIV17, 1.07 µM (active); with DIV30, 1.51 µM (active); in the test on Dd2, 2 µM (active); in the test on ECU, 2.24 µM (active). Moreover, the Potency in the test on FAB9 is 2 µM (active); in the test on GB4, 1.07 µM (active); in the test with HB3 it was 4.47 µM (active); with ICS it was 0.355 µM (active).

As for `CCOC(=O)OC(C)OC1=C(C(=O)Nc2ccccn2)N(C)S(=O)(=O)c2ccccc21` (stereo not given), the Potency entry in the test on DFO2036, in the test on DIV14, in the test on DIV17, with DIV30, with Dd2 and with ECU was “inactive” throughout. The Potency entry in the test with FAB9, in the test on GB4, with HB3 and in the test on ICS was “inactive” throughout.

As for `CC(C)(C)CC(C)(C)c1ccc(OCCOCC[N+](C)(C)Cc2ccccc2)cc1`, the Potency in the test on DFO2036 was 3.98 µM (active); with DIV14 it was 3.38 µM (active); with DIV17 it was 4.78 µM (active); with DIV30, 4.26 µM (active); in the test on Dd2, 4.47 µM (active); in the test with ECU, 5.01 µM (active). In addition, the Potency in the test on FAB9 was 5.01 µM (active); in the test on GB4 it was 3.38 µM (active); in the test on HB3, 6.31 µM (active); in the test with ICS, 1.26 µM (active).

For `COc1cc2c(cc1OC)C(C(C(=O)N(CCc1ccc(OC)c(OC)c1OC)CCc1ccc(OC)c(OC)c1OC)c1ccccc1)=NCC2` (stereo not given), the Potency result in the test with DFO2036 is “inactive”. The Potency is 1.35 µM (active) in the test on DIV14; 1.35 µM (active) with DIV17; 1.35 µM (active) in the test on DIV30; 3.98 µM (active) in the test with Dd2; 2.24 µM (active) with ECU; 11.2 µM (active) in the test with FAB9. Also, the Potency in the test on GB4 was 7.57 µM (active); with HB3, 5.01 µM (active); in the test on ICS it was 0.199 µM (active).

With `CC(C)(C)CC(C)(C)c1ccc(O)c(Cc2ccc(Cl)cc2Cl)c1`, the Potency is 2 µM (active) with DFO2036; 0.601 µM (active) with DIV14; 1.07 µM (active) in the test with DIV17; 1.51 µM (active) in the test on DIV30; 1.58 µM (active) in the test on Dd2; 2 µM (active) in the test with ECU. Further, the Potency is 5.62 µM (active) in the test with FAB9, 0.849 µM (active) in the test with GB4, 2 µM (active) in the test on HB3 and 0.316 µM (active) with ICS.

Take `CCCCCCC[N+](CC)(CC)CCCCc1ccc(Cl)cc1`: the Potency with DFO2036 is 1.78 µM (active); in the test with DIV14, 0.809 µM (active); in the test with DIV17, 0.809 µM (active); with DIV30, 2.28 µM (active); in the test on Dd2, 2 µM (active); in the test on ECU it was 1.58 µM (active). The Potency with FAB9 was 3.55 µM (active); in the test with GB4 it was 0.721 µM (active); with HB3 it was 2.51 µM (active); with ICS it was 0.708 µM (active).

With `CCn1cc(C(=O)O)c(=O)c2cnc(N3CCCC3)nc21`, the Potency entry with DFO2036, in the test with DIV14, in the test with DIV17, with DIV30, in the test with Dd2 and in the test with ECU was “inactive” in each case. Besides, the Potency entry in the test on FAB9, with GB4, in the test on HB3 and in the test on ICS was “inactive” in each case.

For the compound `Cc1cc(=O)n(-c2ccccc2)n1C`, the Potency entry in the test with DFO2036, with DIV14, with DIV17, with DIV30, in the test with Dd2 and in the test on ECU was “inactive” each time. Moreover, the Potency entry in the test with FAB9, in the test on GB4, in the test on HB3 and in the test on ICS was “inactive” each time.

Take `CCC(=O)c1c(O)cc(O)cc1O`: the Potency result in the test with DFO2036, with DIV14, in the test on DIV17, in the test on DIV30, with Dd2 and with ECU was “inactive” each time. The Potency entry in the test with FAB9, with GB4, with HB3 and with ICS was “inactive” throughout.

In the case of `Cc1ncc(CSSCc2cnc(C)c(O)c2CO)c(CO)c1O`, the Potency result with DFO2036, with DIV14, with DIV17, in the test on DIV30, in the test on Dd2 and in the test on ECU was “inactive” each time. Also, the Potency entry with FAB9, with GB4, in the test with HB3 and in the test with ICS was “inactive” in each case.

For `COc1ccc(CCN2CCC(Nc3nc4ccccc4n3Cc3ccc(F)cc3)CC2)cc1`, the Potency in the test with DFO2036 is 3.55 µM (active); with DIV14 it was 4.78 µM (active); with DIV17, 4.78 µM (active); in the test on DIV30 it was 13.5 µM (active); with Dd2, 8.91 µM (active); with ECU, 2 µM (active). For the same compound, the Potency in the test on FAB9 is 3.16 µM (active); in the test on GB4, 1.9 µM (active); in the test with HB3, 4.47 µM (active); in the test with ICS, 2.82 µM (active).

For the compound `COc1c2occc2c(OC)c2c(=O)cc(C)oc12`, the Potency entry with DFO2036, in the test on DIV14, in the test on DIV17, in the test on DIV30, in the test with Dd2 and in the test with ECU was “inactive” in each case. Further, the Potency entry in the test with FAB9, in the test with GB4, with HB3 and in the test on ICS was “inactive” throughout.
